# According to ChEMBL document CHEMBL4513141, “CO-ADD screening of NIH (USA) - Clinical Collection” (2021):
# Results with a measured potency or affinity are listed apart.
# System: Candida albicans
# Conditions: 20 µM
row,SMILES,Inhibition
1,COc1cc(C[C@@H](CO)[C@H](CO)Cc2ccc(O)c(OC)c2)ccc1O [(+)-SECOISOLARICIRESINOL],4.22%
2,CNC(=C[N+](=O)[O-])NCCSCc1csc(CN(C)C)n1 [NIZATIDINE],0.73%
3,CC(C)(C)C(O)/C=C/c1ccc2c(c1)OCO2 (configuration not stated) [STIRIPENTOL],4.55%
4,NS(=O)(=O)c1cc2c(cc1Cl)NCNS2(=O)=O [HYDROCHLOROTHIAZIDE],2.05%
5,CCN(CC)CC(=O)Nc1c(C)cccc1C [LIDOCAINE],1.15%
6,CC(O)CO.N[C@@H](C(=O)N[C@@H]1C(=O)N2C(C(=O)O)=C(CSc3c[nH]nn3)CS[C@H]12)c1ccc(O)cc1,12.3%
7,C#C[C@]1(O)CC[C@H]2[C@@H]3CCc4cc(O)ccc4[C@H]3CC[C@@]21C [ETHINYL ESTRADIOL],2.87%
8,Cc1sc(N)c(C(=O)c2cccc(C(F)(F)F)c2)c1C,1.23%
9,COc1cc(C(=O)NC2CCCNC2)cc(OC)c1OC (configuration not stated) [TROXIPIDE],5.32%
10,CCOC(=O)C1=C(C)NC(C)=C(C(=O)OC)C1c1cccc([N+](=O)[O-])c1 (configuration not stated) [NITRENDIPINE],3.79%
11,CC(C)NCC(O)COc1ccc(CC(N)=O)cc1 (configuration not stated) [ATENOLOL],3.26%
12,O=C1N=C([O-])NC1(c1ccccc1)c1ccccc1.[Na+] [PHENYTOIN SODIUM],2.49%
13,Cl.Cn1c(NCCN(CCO)CCCc2ccc([N+](=O)[O-])cc2)cc(=O)n(C)c1=O,4.73%
14,C[C@@H]1C[C@H]2[C@@H]3C[C@H](F)C4=CC(=O)C(Cl)=C[C@]4(C)[C@@]3(F)[C@@H](O)C[C@]2(C)[C@@]1(O)C(=O)CO [HALOMETASONE],-0.05%
15,NC(=O)N1c2ccccc2CC(=O)c2ccccc21 [OXCARBAZEPINE],2.7%
16,CN1CCN(CCCN2c3ccccc3Sc3ccc(Cl)cc32)CC1.O=C(O)/C=C\C(=O)O.O=C(O)/C=C\C(=O)O [PROCHLORPERAZINE MALEATE],3.08%

row,SMILES,Inhibition
1,C[C@]12C=CC(=O)C=C1CC[C@@H]1[C@@H]2C(=O)C[C@@]2(C)[C@H]1CC[C@]2(O)C(=O)CO [PREDNISONE],1.91%
2,O.OC[C@H]1O[C@@H](n2cnc3c(NC4CCCC4)nc(Cl)nc32)[C@@H](O)C1O (some centres not stated),1.81%
3,CC(=O)O[C@H]1C[C@@H]2CC[C@@H]3[C@H](CC[C@@]4(C)[C@H]3C[C@H]([N+]3(C)CCCCC3)[C@@H]4OC(C)=O)[C@@]2(C)C[C@@H]1N1CCCCC1.[Br-] [VECURONIUM BROMIDE],5.46%
4,CS(=O)(=O)O.Oc1ccc(C2CNCCc3c2cc(O)c(O)c3Cl)cc1 (configuration not stated) [FENOLDOPAM MESYLATE],1.85%
5,O=C(C1CCCCC1)N1CC(=O)N2CCc3ccccc3C2C1 (configuration not stated) [PRAZIQUANTEL],5.72%
6,CN1CCC(=C2c3ccccc3C=Cc3ccccc32)CC1.Cl [CYPROHEPTADINE HYDROCHLORIDE],3.56%
7,CN1CC(=O)N2[C@H](c3ccc4c(c3)OCO4)c3[nH]c4ccccc4c3C[C@@H]2C1=O,-1.32%
8,COc1ccccc1OCCNCC(O)COc1cccc2[nH]c3ccccc3c12 (configuration not stated) [CARVEDILOL],1.69%
9,CN1CCN(c2nc3cc(C(F)(F)F)ccc3n3cccc23)CC1.O=C(O)/C=C\C(=O)O.O=C(O)/C=C\C(=O)O,3.61%
10,CC[C@H]1OC(=O)[C@H](C)C(=O)[C@H](C)[C@@H](O[C@@H]2O[C@H](C)C[C@H](N(C)C)[C@H]2O)[C@](C)(OC)C[C@@H](C)C(=O)[C@H](C)[C@@H]2N(CCCCn3cnc(-c4cccnc4)c3)C(=O)O[C@@]21C,0.39%
11,COC(=O)C1=C(C)NC(C)=C(C(=O)OCCN(C)Cc2ccccc2)C1c1cccc([N+](=O)[O-])c1.Cl (configuration not stated) [NICARDIPINE HYDROCHLORIDE],0.94%
12,CC(CCCCC(=O)Nc1ccc(C(F)(F)F)cc1)NCCc1c[nH]cn1.O=C(O)/C=C\C(=O)O.O=C(O)/C=C\C(=O)O (configuration not stated),2.76%
13,CC(=CCC1=C(C)C(=O)c2ccccc2C1=O)CCCC(C)CCCC(C)CCCC(C)C (configuration not stated),3.2%
14,CC1(C)S[C@@H]2[C@H](/N=C/N3CCCCCC3)C(=O)N2[C@H]1C(=O)O [AMDINOCILLIN],4.08%
15,N=c1cc(N2CCCCC2)nc(N)n1O,2.93%
16,Cl.Clc1ccc2nsnc2c1NC1=NCCN1 [TIZANIDINE HYDROCHLORIDE],3.84%
